In PubChem BioAssay (NCI):
The panel holds about 83,000 compounds, 20% with a hit somewhere; the sample as a whole holds those more often.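 Activity criterion: percent growth below 10, measured after cells in 96-well plates were exposed to a single compound concentration for 48 hours.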 Calls of active or inactive are those of the source.

Tested on: NCI-H226 lung
Test: NCI-60 one-dose screen, 48 h (100 = growth as untreated, 0 = no growth, -100 = all killed)
Conditions: 10 µM unless noted

SMILES	growth
O=c1[nH]n(C(=S)N/N=C/c2ccccc2Cl)c(=O)c2ccccc12	-19.9% (active)
Cn1cc(-c2nnc(N)nc2-c2c[nH]c3ccc(F)cc23)c2cccnc21	72.4% (inactive)
CN1CCN(Cc2ccc(C(=O)Nc3cccc(C#Cc4cccc5[nH]nc(N)c45)c3)cc2C(F)(F)F)CC1	-84% (active)
Cc1ccccc1[C@H]1C(C(=O)c2ccc(Cl)cc2)C2(N[C@@H]1c1ccccc1)C(=O)Nc1ccc(Br)cc12 (stereo partly drawn)	25.5% (inactive)
N#Cc1c(-c2cccc(Cl)c2Cl)cc(-c2ccc3ccccc3c2)[nH]c1=O	19.6% (inactive)
NS(=O)(=O)c1ccc(-n2cc(-c3cccc(NC(=O)c4cc(C(F)(F)F)cc(C(F)(F)F)c4)c3)nn2)cc1	27.5% (inactive)
COc1ccc(C(=O)/C=C/c2ccccc2Cl)cc1S(N)(=O)=O	106% (inactive)
O=C(/C=C/c1cccc(OCc2ccc(F)cc2)c1)c1nc2ccccc2[nH]1	42.2% (inactive)
Cc1cc(=O)oc2cc(OCCCOc3ccc(/C=C/C(=O)Nc4ccccc4N)cc3)ccc12	18.4% (inactive)
S=C(Nc1ccc(OCc2nc3ccccc3[nH]2)cc1)NC1CCCCC1	105% (inactive)
N#Cc1c(-c2ccccc2Cl)cc(-c2c[nH]c3ccccc23)[nH]c1=O	64.3% (inactive)
CC1=C(C(=O)OCc2ccccc2)C(c2c(O)cc(O)cc2O)n2c(nc3ccccc32)N1 (stereo not drawn)	62.2% (inactive)
CCOc1ccc(-c2c(C#N)c(-c3ccc(Cl)cc3)nc3n[nH]c(-c4ccc(Cl)cc4)c23)cc1OC	59.1% (inactive)
Cc1ccc(Cc2cnc(NC(=O)c3ccc(/C=C4\SC(=S)N(C)C4=O)cc3)s2)cc1	52.5% (inactive)
Cc1ccc(C(=O)CSc2nc3ccc(F)cc3c(=O)n2-c2ccc(Cl)cc2)cc1	-21.9% (active)
C[C@H](Nc1nc(NCCc2ccccc2)nc2ccccc12)c1ccccc1	-80.4% (active)
COc1cc(-c2ccc(/C=N/NC(=O)c3[nH]c4ccc(Br)cc4c3-c3ccccc3)s2)cc(OC)c1OC	54.4% (inactive)
OCNc1ccc(-n2cnc3cc(-c4ccc(O)cc4)ccc32)cc1C(F)(F)F	51% (inactive)
COc1cc(OC)cc(C(=O)Nc2cccc(-c3cn(-c4ccc(S(N)(=O)=O)cc4)nn3)c2)c1	57.5% (inactive)

SMILES	growth
COc1ccc2[nH]c(O)c(N=NC(=O)COc3ccc(NC(=O)Nc4ccccc4)cc3)c2c1	26.7% (inactive)
Cc1ccc2c(N)c(C(=O)Nc3ccc(OC(F)(F)F)cc3)sc2n1	47% (inactive)
COc1cc(/C=C/C(=O)c2ccc(C)cc2)ccc1Oc1nc(Nc2ccc(F)cc2)nc(N(C)C)n1	61.9% (inactive)
N#Cc1c(NCc2ccccc2)n[nH]c1Nc1ccccc1	50.2% (inactive)
CC(C)c1sc(NC(=O)c2cc(NC(=O)c3cc(NC(=O)c4cscn4)cn3C)cn2C)nc1C(=O)NCCCN(C)C	-54% (active)
CCOc1ccc(C(=O)NC(=S)Nc2ccc(S(N)(=O)=O)cc2)cc1	97.1% [100 µM] (inactive)
Nc1cccc(SCc2cc3ccccc3[nH]c2=O)c1	69.8% (inactive)
CC1=C(C(=O)c2ccccc2)C(c2ccc(-n3cncn3)cc2)n2c(nc3ccccc32)N1 (stereo not drawn)	87.4% (inactive)
O=C(c1ccc(OCCN2CCOCC2)cc1)C1[C@H](c2ccc(Cl)cc2)[C@@H](c2ccccc2)NC12C(=O)Nc1ccc(Cl)cc12 (stereo partly drawn)	48.3% (inactive)
CCCCCCCCc1ccc(S(=O)(=O)Nc2ccc(CC)cc2C(=O)O)cc1	88% (inactive)
COc1cc2oc(-c3cccc(C(=O)Nc4cccc([N+](=O)[O-])c4)c3)cc(=O)c2c(OC)c1OC	-18.5% (active)
C=C1CC[C@@H]2[C@]3(C)COC(c4ccccc4)O[C@@H]3CC[C@@]2(C)[C@@H]1C/C=C1/C(=O)OCC1OC(C)=O (stereo partly drawn)	-79.8% (active)
C=C1CC[C@@H]2[C@]3(C)COC(c4cn[nH]c4-c4ccc(C)cc4)O[C@@H]3CC[C@@]2(C)[C@@H]1C/C=C1/C(=O)OCC1O (stereo partly drawn)	-65.3% (active)
CC(C)CSc1nc(NCCc2c[nH]c3ccccc23)c(C#N)c(-c2ccc(Cl)cc2)n1	51.3% (inactive)
NS(=O)(=O)c1ccc(-n2cc(-c3cccc(NC(=O)c4cc(Cl)cc(Cl)c4)c3)nn2)cc1	105% (inactive)
C=C1CCC2C3(C)COC(c4ccc(F)cc4)OC3CCC2(C)C1C/C=C1/C(=O)OCC1O (stereo not drawn)	-8.14% (active)
CCN1C(=O)/C(=N\N=C(/C)c2ccc3c(c2)Nc2ccccc2S3)c2cc(Cl)ccc21	66.7% (inactive)
N#Cc1c(-c2cccc3ccccc23)cc(-c2cccc(OCC(=O)O)c2)[nH]c1=O	93.6% (inactive)
O=C(COc1ccc(NC(=O)Nc2ccccc2)cc1)N=Nc1c(O)[nH]c2ccc([N+](=O)[O-])cc12	18.6% (inactive)
